Screening results deposited in PubChem BioAssay by National Center for Advancing Translational Sciences (NCATS).
Pf growth 48h = P. falciparum growth inhibition at 48 hours (one generation) | P. falciparum luciferase growth in erythrocytes, 48 h | Potency, µM (doses to about 28.7 µM), usual class: inhibitors | 5.9% of 310,000 active
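Parasite viability was followed by luminescence of a genomically integrated firefly luciferase. Cultures held 0.1% parasitemia at 2% hematocrit (final), incubated under 5% CO2 at 37 C.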
HCMV antiviral = blocks human cytomegalovirus replication | HFF cells, HCMV-luciferase reporter, 72 h; active compounds read low | activity change, negative = inhibition, % at 57.5 µM | 4.5% of 410,000 active | AID 1259415; in the data active means activity change below about -60%; inconclusive means no clear call, values can overlap the other calls; inactive means above about -39%
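Human foreskin fibroblasts infected with luciferase-reporter HCMV at MOI 1 PFU/cell, compounds at two doses. Luciferase measured 72 h post infection; normalized to buffer-only basal and Salinomycin (10uM) controls.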
Shiga inhibitor = blocks Shiga toxin action in Vero cells; Vero cells, Shiga toxin protein synthesis inhibition reporter; 9.2% of 290,000 active; inhibition, % at 38.7 µM; in the data active means inhibition mostly above about 28%, no sharp cut-off; inactive means mostly below about 43%
Pf growth 96h = inhibits malaria parasite growth, 96 h | 6.9% of 320,000 active | Potency, µM (series often up to 28.7 µM), most hits filed as inhibitors | P. falciparum luciferase reporter growth, 96 h | AID 504834
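Plates of compound plus infected erythrocytes (2% hematocrit, 0.05% parasitemia final) incubate 96 hours, 37 C, 5% CO2. Detection reagent added; reduced luminescence from the parasites' luciferase reporter flags inhibition.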
Cycloheximide cs = counter-screen for Shiga toxin inhibitors: cycloheximide protein synthesis inhibition; cell reporter, cycloheximide protein synthesis inhibition counterscreen; AID 2314; 12% of 300,000 active; max response, %; in the data active means max response mostly above about 13%, no sharp cut-off; inactive means mostly below about 14%; further: read at 38.3 µM for the half of the compounds with a filed dose
A number is an active result; n = inactive; u = inconclusive; x = no result shown. In the library only some 20% were active in any assay of this set; here they are far more common. Unless noted, the call rests on the fitted dose curve; in most records, active means well fitted inhibition curve with a large enough effect; inconclusive means small, poorly fitted or top-dose-only effect, or another doubt; inactive means no such curve, though single readings can be large or run the other way.

SMILES	Pf growth 48h	HCMV antiviral	Shiga inhibitor	Pf growth 96h	Cycloheximide cs
Cc1ccccc1NC(=O)c1cc2ccccc2o1	n	n	x	10µM	37
O=C(COC(=O)CSc1ccccc1)NCCNC(=O)COC(=O)CSc1ccccc1	n	n	x	n	x
COc1cc(-c2nnc3sc(Cc4ccccc4)nn23)cc(OC)c1OC	u	n	n	6.57µM	n
COc1ccc([C@@H]2C[C@@H](c3ccccc3)Oc3c(C)ccc(C(C)C)c32)cc1	x	n	x	x	x
Cc1ccc[n+](CC(=O)c2cc3ccccc3oc2=O)c1	n	n	n	n	25
COc1cc2cc(CCOC(=O)c3ccc(C#N)cc3)oc(=O)c2cc1OC	n	n	x	u	x
CCS(=O)(=O)N1CCC(C(=O)NCc2ccc(OC)cc2)CC1	n	n	n	5.86µM	n
CCOC(=O)c1nnn(-c2nonc2N)c1CN1CCCC1	n	n	n	0.66µM	n
CCN(Cc1ccccc1)C(=O)c1ccc(CNS(=O)(=O)c2ccc(C)cc2)cc1	u	n	n	n	n
BrCC1C[n+]2c(SCc3ccccc3)nc3sc4c(c3c2O1)CCCC4 (configuration not stated)	n	n	80.3	n	30.6
COc1ccc2nc(N(Cc3cccnc3)C(=O)COc3ccccc3)sc2c1	x	n	x	x	x
C=CCNc1cccc2c1S(=O)(=O)N[C@H](C)CO2	x	n	x	x	x
O=C(O)Cn1cc(C(=O)c2cccs2)c2ccccc21	n	n	n	n	n
COc1cc(OC)c(-c2nn3c(C4CCCCC4)nnc3s2)cc1OC	5.22µM	n	n	n	n
CS(=O)(=O)N(CC(=O)N1CCN(Cc2ccc3c(c2)OCO3)CC1)Cc1ccc(Cl)cc1	x	-84	n	1.9µM	n
O=C(NC(=S)NC1CCCCC1)c1ccc(F)cc1	n	n	117	n	48
COc1ccccc1/C=C(/C(=O)OCC(=O)Nc1ccccc1C)c1ccccc1	n	-62	n	n	n
Cc1ccc(C(=O)Nc2ccc(N3CCOCC3)cc2N2CCOCC2)cc1	n	u	n	u	n
C/C(=N/NC(=O)c1nnn(-c2nonc2N)c1-c1ccccc1)c1ccncc1	n	n	n	7.4µM	n
O=C(/C=C\c1ccco1)Nc1cc([N+](=O)[O-])ccc1F	n	-87.2	n	n	n
O=C(Nc1ccccc1)c1ccc(N2CCN(c3ccccn3)CC2)c(S(=O)(=O)N2CCOCC2)c1	x	n	n	3.7µM	n
CC(Cc1ccccc1)NC(=O)C(c1ccc(N)cc1)c1ccc(N)cc1 (configuration not stated)	u	n	n	n	n
O=C(CN1CCN(C(=O)c2cccc(S(=O)(=O)N3CCCC3)c2)CC1)Nc1ccccc1Cl	10.4µM	n	x	u	x
COc1cccc(CNC(=O)c2ccc3c(c2)nc2n3CCOC2)c1	x	n	x	x	x
CCN1CCN(C(=O)C2CCN(S(=O)(=O)c3ccc(Br)cc3)CC2)CC1	n	u	n	u	n
SMILES	Pf growth 48h	HCMV antiviral	Shiga inhibitor	Pf growth 96h	Cycloheximide cs
COc1ccc(Cc2nc3ccc(C(=O)NC(C)Cc4ncccc4C)cc3o2)cc1OC (configuration not stated)	u	n	n	n	29.7
C=CCN(c1ccccc1)S(=O)(=O)c1cc2c(cc1C)NC(=O)CO2	n	n	n	u	n
Nc1nc2nc(-c3cccs3)cc(C(F)(F)F)n2n1	n	n	n	n	n
COc1ccc2nc(NC(=O)CCNC(=O)c3ccccc3Cl)sc2c1	n	n	77	n	33
Cc1nc(-c2ccccc2)nc2sc(C(=O)c3ccc(F)cc3)c(N)c12	n	n	n	n	n
CCOc1cccc(-c2nnc3sc(C4CCCCC4)nn23)c1	9.28µM	u	n	10.4µM	n
CCCCCn1c(=O)c(C(=O)Nc2ccccn2)c(O)c2ccccc21	u	-98	x	n	n
COc1cccc(CN(C)CC(=O)Nc2ccccc2C(=O)Nc2ccccc2)c1OC	u	n	n	u	n
CCCCCC(=O)N/N=C/c1ccccc1[N+](=O)[O-]	n	u	n	n	19
Cn1c(-c2ccc(=O)[nH]c2)nc2ccccc21	u	n	n	u	n
O=c1c2cn[nH]c2nc(SCc2cc(=O)n3cc(Br)ccc3n2)n1-c1ccc(Br)cc1	12µM	-72	n	n	22
O=C(NC1CCCCCC1)C1CCN(S(=O)(=O)c2ccccc2)CC1	n	n	n	2.94µM	n
CC(C)CC(=O)NC(=S)Nc1ccc(NC(=O)c2cccs2)cc1	x	n	n	5.2µM	n
COc1ccc(CCNC(=O)CCCn2c(=O)c3cccn3c3cccnc32)c(OC)c1	u	n	n	10µM	n
O=C(Nc1ccccc1)c1ccc(N2CCN(c3ccccc3)CC2)c(S(=O)(=O)N2CCOCC2)c1	x	n	n	4.1µM	n
O=C(NCCc1ccccc1)C1CCN(S(=O)(=O)c2ccccc2)CC1	x	-104.0	n	n	n
CCOc1ccc(C(CC(=O)Nc2cc(C)c(Cl)cc2OC)N2Cc3ccccc3C2=O)cc1OC (configuration not stated)	x	n	x	x	x
Oc1ccccc1CN(CCc1ccccc1)Cc1ccccc1	u	n	x	u	n
COc1cc(/C=N/NS(=O)(=O)c2ccc(C)cc2)ccc1OCc1cccc(C(=O)O)c1	n	n	182.6	u	53.6
Cc1ccc(NS(=O)(=O)c2ccc3c(c2)NC(=O)CCS3)cc1C	13.1µM	u	n	u	n
CC(Cc1ccccc1)NC(=O)NC(C)Cc1ccccc1 (configuration not stated)	x	n	68.7	n	28.9
CN(C)c1ccc(S(=O)(=O)NCC(=O)NCCOc2ccccc2F)cc1[N+](=O)[O-]	n	n	x	n	x
O=C(Nc1ccc(NC(=O)c2ccc(Cl)c(S(=O)(=O)N3CCOCC3)c2)cc1)c1ccccc1	n	n	n	n	n
CC(=O)N1CCN(C(=O)CNC(=O)c2ccc(Br)o2)CC1	n	n	n	n	n
CCCC(=O)c1c[nH]c(C(=O)NCCc2ccccn2)c1	n	n	n	n	16
SMILES	Pf growth 48h	HCMV antiviral	Shiga inhibitor	Pf growth 96h	Cycloheximide cs
O=C(N/N=C\c1ccc(OC(=O)c2ccco2)cc1)c1ccc(Cl)cc1	n	n	n	n	n
CCCc1nnc(NC(=O)Cc2coc3c(C)c(C)ccc23)s1	x	n	x	x	x
COc1cccc(-c2n[nH]c3ccnc(-c4cccc(C(C)=O)c4)c23)c1	x	n	x	x	x
COc1ccc(C(C#N)N2CCC(c3ccccc3)=N2)cc1OC (configuration not stated)	n	u	n	n	17
CCOc1ccccc1NC(=O)CN1C(=O)C2(SCC(=O)N2c2cccc(F)c2)c2ccccc21 (configuration not stated)	x	n	x	x	x
Cc1cc2nc(-c3ccc(SCc4ccccn4)nc3)[nH]c2cc1C	u	n	98	n	34
O=C(NCC1COc2ccccc2O1)c1cccc(S(=O)(=O)N2CCN(c3ccccc3)CC2)c1 (configuration not stated)	u	-75.7	x	u	x
COc1ccccc1C(=O)COC(=O)Cn1c(C)csc1=O	n	n	x	n	x
COc1ccc(/C=N/Nc2ccccn2)c(OC)c1OC	n	n	74	n	40
O=C(Cn1cc(C(=O)c2ccco2)c2ccccc21)Nc1ccccc1Cl	x	n	x	x	x
